The nature of the test: qHTS for Inhibitors of Cell Surface uPA Generation: Wild-type Protective Antigen (WT-PrAg) Counterscreen for Cherry-picked Compounds. In general terms: Quantitative high-throughput screening tests each substance at several concentrations.

SMILES strings stand for the structures. Results filed as inconclusive are left out. Entries that show only a call come without a potency. Activity calls are given as the source filed them. The call rests on the fitted dose curve.

We go through 40 molecules from PubChem BioAssay AID720518 (National Center for Advancing Translational Sciences (NCATS), 2013).
Potency means the concentration at half of the fitted maximal effect.

With `O=c1[nH]c2ccccc2cc1CN(CC1CCCO1)S(=O)(=O)c1ccccc1` (stereo not given), the Potency result is “inactive”.
The entry for `COc1ccc(C(=O)NC(C)c2cnn(-c3ccccn3)c2C)o1` (stereo not given) is “inactive”.
The entry for `O=C(CSc1nnnn1-c1cccc(F)c1)Nc1nc2ccccc2s1` is “inactive”; for `CSCC[C@H](NC(=O)[C@H](Cc1ccccc1)n1c(=O)[nH]c2ccccc2c1=O)C(=O)N1CCC[C@H]1C(=O)O` it is “inactive”.
For `O=C(CCS(=O)(=O)c1ccc2c(c1)NC(=O)CS2)NCc1cccs1` the value was “inactive”; for `COCCNC(=O)COCc1cc(-c2ccc3c(c2)OCO3)on1`, “inactive”.
In the case of `CCn1c(=O)cc(C(=O)OC)sc1=Nc1ccc(F)c(F)c1`, the Potency entry is “inactive”.
For `Cc1cc(C)nc(N2N=C(C(F)(F)F)CC2=O)n1` the value was “inactive”; for `Cc1ccccc1C(=O)Nc1ccccc1N1CCCCC1`, “inactive”; for `CNC(=O)[C@@H]1CCC(=O)N1`, “inactive”.
Consider `CCN(CC)c1ccc(C=NCCc2ccc(S(N)(=O)=O)cc2)cc1`, for which the Potency result was “inactive”.
For `CC(NC(=O)C1CCC(C(=O)NC(C)c2ccccc2)CC1)c1ccccc1` (stereo not given) the value was “inactive”; for `O=C1c2ccccc2[C@@H]2C[C@H](NC34CC5CC(CC(C5)C3)C4)[C@@H](O)CCN12`, “inactive”.
For `CCCOC(=O)CSC1=C(C#N)C(c2ccccc2Cl)CC(=O)N1` (stereo not given) the value was “inactive”.
On to `CCOC(=O)C1CCCN(CC(=O)Nc2ccc(C(=O)Nc3ccccc3OC)cc2)C1` (stereo not given), for which the Potency entry is “inactive”.
For `COc1ccccc1N1CCN(C(=O)CCC(=O)N2CCN(c3ccc(F)cc3)CC2)CC1` the value was “inactive”; for `C=CS(=O)(=O)c1ccc(Oc2ccc(S(=O)(=O)C=C)cc2)cc1`, 65.6 µM (active); for `CC(=O)Oc1ccc(OC(C)=O)c(SCCCCCCl)c1`, “inactive”.
The entry for `COc1cccc(C2CC(c3ccc(C)cc3)n3ncnc3N2)c1` (stereo not given) is “inactive”.
Take `COc1ccc(CCNC(=O)Cn2cccc2C(=O)c2ccccc2)c(OC)c1`: the Potency result is “inactive”.
For `CCC(=O)N1CCC(NC(=O)Nc2ccc(OC(F)(F)F)cc2)CC1` the value was “inactive”; for `O=C(O)c1ccccc1/C=N/NC(=S)NC1CCCCC1`, “inactive”.
The entry for `Cc1ccc(C)c(NC(=O)CCN2CCN(c3ccccc3F)CC2)c1` is “inactive”; for `CCC1Nc2ncnc(N3CCCCC3)c2N(Cc2ccc(Cl)cc2)C1=O` (stereo not given) it is “inactive”.
For `C[C@]12CCC(O)CC1CCC1C2CC[C@]2(C)C(c3cc(C(F)(F)F)n[nH]3)CCC12` (stereo not given in full) the value was “inactive”.
Take `O=C1CC(/C=C/c2ccc(Cl)cc2)=Nc2ccccc2N1`: the Potency entry was “inactive”.
The entry for `CCN(C(=O)CSc1ncnc2sccc12)c1c(N)n(Cc2ccccc2)c(=O)[nH]c1=O` is “inactive”.
The entry for `O=C(CCc1ccccc1)NNC(=O)c1cccc(F)c1` is “inactive”; for `Cc1cc(/C=N/NC(=O)c2ccccc2F)c(C)n1-c1ccccc1` it is “inactive”.
The entry for `CC(=O)Nc1sc(C)c(C)c1C(=O)OCC(=O)NC(C)c1ccccc1` (stereo not given) is “inactive”; for `Cc1ccc(Cl)cc1NC(=O)c1ccccc1OCC(=O)N1CCOCC1` it is “inactive”.
With `COc1cc(/C=N/NC(=O)Cc2csc(C)n2)ccc1OCC(C)C`, the Potency result was “inactive”.
The entry for `CCOC(=O)CN1C(=O)N[C@@H](c2ccccc2)C(C(C)=O)=C1C` is “inactive”.
For `CCCCN(CC(=O)NCc1ccc(F)cc1)C(=O)c1ccco1` the value was “inactive”.
For `COc1ccc(C(=O)NNC(=O)Cc2ccc(Cl)cc2)cc1` the value was “inactive”.
For `O=C1CCCc2ccccc2N1Cc1ccc(F)cc1`, the Potency entry was “inactive”.
The entry for `Cc1cc(C)n(-c2cc(C(=O)O)cc(C(=O)O)c2)n1` is “inactive”; for `COc1ccc(C(=O)CC(=O)C(=O)Nc2ccccc2)cc1` it is “inactive”.
The entry for `O=C(COc1cccc2ccccc12)NNC(=O)c1cnccn1` is “inactive”; for `O=S(=O)(/N=C(/c1ccccc1)N1CCOCC1)c1ccc(F)cc1F` it is “inactive”.
